The source of these data is the supplement of paper PMC10849652.

Of roughly 8,800 targets only a part is listed; those with a hit were picked by preference. About 0.5% of all pairs of compound and target were hits. Values without a mark were called inactive.

Sequence of UniProt Q96L91 (Q96L91 whole entry, looked up): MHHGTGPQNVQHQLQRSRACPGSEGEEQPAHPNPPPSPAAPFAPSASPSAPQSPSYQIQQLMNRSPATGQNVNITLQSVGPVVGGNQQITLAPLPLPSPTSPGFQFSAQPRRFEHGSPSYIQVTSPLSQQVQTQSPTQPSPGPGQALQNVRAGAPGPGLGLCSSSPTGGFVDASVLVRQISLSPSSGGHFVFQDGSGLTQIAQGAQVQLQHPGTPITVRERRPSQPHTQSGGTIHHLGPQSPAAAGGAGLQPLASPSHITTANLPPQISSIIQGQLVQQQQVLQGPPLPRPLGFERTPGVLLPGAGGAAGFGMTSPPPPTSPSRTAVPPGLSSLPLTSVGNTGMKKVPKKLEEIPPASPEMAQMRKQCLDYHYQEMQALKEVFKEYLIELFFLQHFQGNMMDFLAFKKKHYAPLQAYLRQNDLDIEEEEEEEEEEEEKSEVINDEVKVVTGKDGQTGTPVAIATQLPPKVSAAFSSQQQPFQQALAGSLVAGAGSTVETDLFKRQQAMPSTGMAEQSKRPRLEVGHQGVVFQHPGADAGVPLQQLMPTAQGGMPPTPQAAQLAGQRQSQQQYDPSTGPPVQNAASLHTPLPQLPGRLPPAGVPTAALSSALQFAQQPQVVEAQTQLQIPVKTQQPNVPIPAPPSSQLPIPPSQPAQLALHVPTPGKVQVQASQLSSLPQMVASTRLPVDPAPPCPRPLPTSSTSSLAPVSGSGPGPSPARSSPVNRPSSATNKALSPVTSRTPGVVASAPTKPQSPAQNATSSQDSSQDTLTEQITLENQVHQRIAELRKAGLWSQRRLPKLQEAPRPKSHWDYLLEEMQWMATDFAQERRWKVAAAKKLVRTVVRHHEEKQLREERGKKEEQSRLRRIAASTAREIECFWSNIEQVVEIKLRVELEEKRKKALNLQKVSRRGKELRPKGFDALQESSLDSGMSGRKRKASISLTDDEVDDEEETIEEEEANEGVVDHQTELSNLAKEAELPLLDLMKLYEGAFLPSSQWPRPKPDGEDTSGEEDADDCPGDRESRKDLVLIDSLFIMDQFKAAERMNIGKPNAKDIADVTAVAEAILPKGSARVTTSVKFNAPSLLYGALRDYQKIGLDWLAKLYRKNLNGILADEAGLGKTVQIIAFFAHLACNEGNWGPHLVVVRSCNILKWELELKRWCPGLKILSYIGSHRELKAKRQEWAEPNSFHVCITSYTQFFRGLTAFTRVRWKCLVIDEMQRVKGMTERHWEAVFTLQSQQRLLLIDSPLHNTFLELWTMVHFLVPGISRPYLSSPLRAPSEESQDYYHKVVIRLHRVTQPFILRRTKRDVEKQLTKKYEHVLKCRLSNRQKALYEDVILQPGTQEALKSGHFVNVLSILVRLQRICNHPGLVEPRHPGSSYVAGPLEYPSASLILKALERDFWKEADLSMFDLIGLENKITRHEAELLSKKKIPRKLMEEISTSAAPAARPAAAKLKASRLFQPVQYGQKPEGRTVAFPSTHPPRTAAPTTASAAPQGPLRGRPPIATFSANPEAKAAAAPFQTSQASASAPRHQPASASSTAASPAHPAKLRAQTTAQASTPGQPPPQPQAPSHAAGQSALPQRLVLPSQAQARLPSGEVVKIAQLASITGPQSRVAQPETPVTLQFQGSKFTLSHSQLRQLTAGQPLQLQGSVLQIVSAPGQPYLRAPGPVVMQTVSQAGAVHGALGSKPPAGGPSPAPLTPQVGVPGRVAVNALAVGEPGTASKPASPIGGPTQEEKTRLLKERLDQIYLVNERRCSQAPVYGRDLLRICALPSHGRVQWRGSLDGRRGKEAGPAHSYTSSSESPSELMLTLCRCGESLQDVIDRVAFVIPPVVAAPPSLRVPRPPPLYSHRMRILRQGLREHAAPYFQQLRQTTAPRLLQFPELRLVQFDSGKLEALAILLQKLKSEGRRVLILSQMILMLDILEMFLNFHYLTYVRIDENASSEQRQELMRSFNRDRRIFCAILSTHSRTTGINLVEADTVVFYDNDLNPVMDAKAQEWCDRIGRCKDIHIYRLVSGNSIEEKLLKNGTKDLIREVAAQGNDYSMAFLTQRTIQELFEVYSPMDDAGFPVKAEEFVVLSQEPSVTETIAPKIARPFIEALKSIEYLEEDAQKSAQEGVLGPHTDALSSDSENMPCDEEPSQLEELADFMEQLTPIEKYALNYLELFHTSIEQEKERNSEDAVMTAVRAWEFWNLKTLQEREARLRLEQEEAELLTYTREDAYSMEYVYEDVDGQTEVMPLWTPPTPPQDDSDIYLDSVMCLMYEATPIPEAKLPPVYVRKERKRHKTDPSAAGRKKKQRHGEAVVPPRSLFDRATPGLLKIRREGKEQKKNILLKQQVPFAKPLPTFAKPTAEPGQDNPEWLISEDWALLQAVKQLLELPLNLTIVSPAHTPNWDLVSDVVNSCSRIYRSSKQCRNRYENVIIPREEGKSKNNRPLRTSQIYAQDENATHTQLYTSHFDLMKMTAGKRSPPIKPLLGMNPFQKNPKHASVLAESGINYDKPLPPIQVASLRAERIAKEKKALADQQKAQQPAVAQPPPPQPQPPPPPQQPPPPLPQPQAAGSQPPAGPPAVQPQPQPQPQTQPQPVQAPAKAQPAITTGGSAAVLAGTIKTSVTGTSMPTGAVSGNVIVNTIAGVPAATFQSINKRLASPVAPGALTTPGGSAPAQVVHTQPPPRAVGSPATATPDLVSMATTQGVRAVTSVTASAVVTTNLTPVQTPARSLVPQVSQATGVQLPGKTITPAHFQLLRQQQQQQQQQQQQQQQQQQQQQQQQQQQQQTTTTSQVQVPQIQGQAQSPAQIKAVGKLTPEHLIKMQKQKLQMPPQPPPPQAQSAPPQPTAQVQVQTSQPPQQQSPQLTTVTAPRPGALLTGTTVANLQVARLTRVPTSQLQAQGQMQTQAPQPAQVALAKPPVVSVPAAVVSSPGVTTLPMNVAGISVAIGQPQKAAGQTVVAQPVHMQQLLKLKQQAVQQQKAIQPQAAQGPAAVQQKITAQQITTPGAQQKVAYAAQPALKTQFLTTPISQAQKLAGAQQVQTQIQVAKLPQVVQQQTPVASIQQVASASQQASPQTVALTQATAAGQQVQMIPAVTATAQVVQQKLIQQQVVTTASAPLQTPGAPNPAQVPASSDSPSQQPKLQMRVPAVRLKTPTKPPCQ
Sequence of UniProt O75616 (O75616 whole entry, looked up): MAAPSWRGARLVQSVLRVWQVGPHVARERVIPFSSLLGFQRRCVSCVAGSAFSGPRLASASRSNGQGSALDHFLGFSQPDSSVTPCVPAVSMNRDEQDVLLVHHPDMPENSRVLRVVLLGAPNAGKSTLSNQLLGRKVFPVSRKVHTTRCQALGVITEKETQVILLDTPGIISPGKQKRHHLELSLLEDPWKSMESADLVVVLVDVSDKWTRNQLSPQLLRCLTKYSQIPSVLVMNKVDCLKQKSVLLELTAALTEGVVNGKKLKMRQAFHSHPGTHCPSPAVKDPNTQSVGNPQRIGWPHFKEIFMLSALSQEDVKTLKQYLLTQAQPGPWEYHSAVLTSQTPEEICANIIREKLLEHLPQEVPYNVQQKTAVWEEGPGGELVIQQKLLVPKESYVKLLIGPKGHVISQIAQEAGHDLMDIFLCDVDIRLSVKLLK
Sequence of UniProt Q10471 (Q10471 whole entry, looked up): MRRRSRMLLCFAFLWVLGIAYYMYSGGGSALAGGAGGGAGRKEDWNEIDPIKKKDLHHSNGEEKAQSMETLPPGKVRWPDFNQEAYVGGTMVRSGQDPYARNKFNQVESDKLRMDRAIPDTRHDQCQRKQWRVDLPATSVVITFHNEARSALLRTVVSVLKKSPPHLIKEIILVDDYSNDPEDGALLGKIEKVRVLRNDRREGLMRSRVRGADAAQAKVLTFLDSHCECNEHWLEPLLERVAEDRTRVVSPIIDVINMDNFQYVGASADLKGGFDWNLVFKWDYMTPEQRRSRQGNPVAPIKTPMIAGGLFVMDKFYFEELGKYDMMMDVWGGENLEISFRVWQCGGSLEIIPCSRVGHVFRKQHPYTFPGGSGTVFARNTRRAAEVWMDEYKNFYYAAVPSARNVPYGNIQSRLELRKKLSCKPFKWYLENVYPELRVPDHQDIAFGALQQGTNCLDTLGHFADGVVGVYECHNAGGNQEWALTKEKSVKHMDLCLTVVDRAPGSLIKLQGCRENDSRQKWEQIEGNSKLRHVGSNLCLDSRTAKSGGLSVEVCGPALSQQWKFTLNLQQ
Sequence of UniProt O75521 (O75521 whole entry, looked up): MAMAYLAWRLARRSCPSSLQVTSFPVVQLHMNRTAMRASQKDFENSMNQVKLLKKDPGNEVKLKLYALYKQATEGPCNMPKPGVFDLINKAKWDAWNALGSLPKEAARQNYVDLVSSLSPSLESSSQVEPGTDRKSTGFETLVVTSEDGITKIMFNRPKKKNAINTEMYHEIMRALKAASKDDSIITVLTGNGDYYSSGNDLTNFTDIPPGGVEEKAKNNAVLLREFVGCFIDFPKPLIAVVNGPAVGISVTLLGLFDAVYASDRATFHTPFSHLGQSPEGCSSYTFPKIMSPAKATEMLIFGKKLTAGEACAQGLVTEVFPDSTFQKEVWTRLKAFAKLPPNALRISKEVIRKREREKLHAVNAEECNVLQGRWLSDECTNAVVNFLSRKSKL
Sequence of UniProt P62942 (P62942 whole entry, looked up): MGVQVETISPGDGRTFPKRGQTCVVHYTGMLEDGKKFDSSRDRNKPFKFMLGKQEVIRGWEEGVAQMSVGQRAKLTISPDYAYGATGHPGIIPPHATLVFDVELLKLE
Sequence of UniProt Q9H410 (Q9H410 whole entry, looked up): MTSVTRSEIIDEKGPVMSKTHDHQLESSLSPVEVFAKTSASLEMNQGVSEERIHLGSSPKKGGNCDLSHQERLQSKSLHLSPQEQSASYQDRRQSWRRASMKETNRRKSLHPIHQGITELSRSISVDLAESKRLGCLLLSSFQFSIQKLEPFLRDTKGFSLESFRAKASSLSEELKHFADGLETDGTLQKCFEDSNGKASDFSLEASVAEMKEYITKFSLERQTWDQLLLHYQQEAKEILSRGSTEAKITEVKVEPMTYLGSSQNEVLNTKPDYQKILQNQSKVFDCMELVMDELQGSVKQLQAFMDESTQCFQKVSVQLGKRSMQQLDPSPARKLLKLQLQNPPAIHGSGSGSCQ

Compound in the test: O=C(CCCCCCC(=O)Nc1ccccc1)NO [vorinostat]
Description: log2 fold change, soluble protein after heating vs DMSO (PISA); higher = thermal stabilisation; K562 lysate, 10 uM; active = over 0.2 and 3.5 SD of the protein, either way, in both replicates (recomputed). An outline of the steps:
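Following dounce homogenisation of K562 pellets in PBS pH 7.4 with 1 mM MgCl2, crude extract at 1 mg/mL protein was incubated for 30 min with 10 μM compound. Aliquots were then heated for 3 min over 48°C-58°C and pooled, NP-40 was added to 0.5% at 4°C, and soluble protein was recovered as the supernatant at 21,000xg for 90 min. Channel-sum-equalised TMTpro 16plex LC-MS/MS quantified this protein. Each value, from duplicates, is a log-two fold change in thermal stability relative to solvent controls.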
For the target DTL (UniProt Q9NZJ0), the log2 fold change was -0.165.
The value for EXOC1 (UniProt Q9NV70) was -0.45 (active); that for EEFSEC (UniProt P57772) was -0.325 (active); that for ETFRF1 (UniProt Q6IPR1) was 0.24 (active).
Regarding GGT7 (UniProt Q9UJ14), the log2 fold change is 0.244 (active).
Then FLAD1 (UniProt Q8NFF5), with -0.397 (active); and DST (UniProt Q03001), with -0.035.
Then EP400 isoform 5 (UniProt Q96L91), with -0.279 (active).
Then FDFT1 (UniProt P37268), with -0.006; and ENGASE (UniProt Q8NFI3), with -0.337 (active); and DUSP22 isoform 2 (UniProt Q9NRW4), with -0.102.
In the case of ERAL1 (UniProt O75616), the log2 fold change is -0.103.
Then EED, A0A5F9ZI63, with -0.227 (active); and DUS3L (UniProt Q96G46), with -0.08.
Then DUS2 (UniProt Q9NX74), with -0.014.
The value for FYB1 isoform 3 (UniProt O15117) was 0.002; that for FARSA (UniProt Q9Y285) was 0.381 (active).
Consider FBRSL1, A0A3B3IRR3, for which the log2 fold change was 0.142.
Consider ECI2 (UniProt O75521), for which the log2 fold change was 0.146.
For FBXO22 (UniProt Q8NEZ5), the log2 fold change was -0.477 (active).
The value for DYNC1I2 isoform 2 (UniProt Q13409) was 0.07; that for FAM118B (UniProt Q9BPY3) was -0.273 (active); that for GCLM (UniProt P48507) was -0.277 (active).
In the case of EMP3 (UniProt P54852), the log2 fold change was -0.022.
Then DTWD1 (UniProt Q8N5C7), with -0.27 (active); and FAM204A (UniProt Q9H8W3), with -0.211; and FNBP1L (UniProt Q5T0N5), with -0.373 (active).
The value for GAA (UniProt P10253) was -0.176.
The value for FOXK1 (UniProt P85037) was -0.414 (active).
For FKBP1A (UniProt P62942), the log2 fold change was 0.036.
In the case of GEMIN5 (UniProt Q8TEQ6), the log2 fold change is -0.479 (active).
Then FNTB (UniProt P49356), with 0.03; and DSN1 (UniProt Q9H410), with -0.358 (active); and FBXO30 (UniProt Q8TB52), with -0.316 (active).
Then GALNT2 (UniProt Q10471), with 0.069.
